Screening results from PubChem.
Compounds with a hit are over-represented: about 27% of the library has one in this group of screens.
CYP2C9 inhib: blockers of cytochrome P450 2C9 activity – biochemical, luminescence, ADME assay, primary screen | AID 777, 2007 | inhibition, % at 5 µM | P11712 | CYP2C9 Supersomes, luciferin-H conversion | actives 20% (n = 96,000);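 active = blocking of liver enzyme CYP2C9 beyond about 50% at 5 µM, limit read from the data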
Target sequence (P11712 whole entry, looked up): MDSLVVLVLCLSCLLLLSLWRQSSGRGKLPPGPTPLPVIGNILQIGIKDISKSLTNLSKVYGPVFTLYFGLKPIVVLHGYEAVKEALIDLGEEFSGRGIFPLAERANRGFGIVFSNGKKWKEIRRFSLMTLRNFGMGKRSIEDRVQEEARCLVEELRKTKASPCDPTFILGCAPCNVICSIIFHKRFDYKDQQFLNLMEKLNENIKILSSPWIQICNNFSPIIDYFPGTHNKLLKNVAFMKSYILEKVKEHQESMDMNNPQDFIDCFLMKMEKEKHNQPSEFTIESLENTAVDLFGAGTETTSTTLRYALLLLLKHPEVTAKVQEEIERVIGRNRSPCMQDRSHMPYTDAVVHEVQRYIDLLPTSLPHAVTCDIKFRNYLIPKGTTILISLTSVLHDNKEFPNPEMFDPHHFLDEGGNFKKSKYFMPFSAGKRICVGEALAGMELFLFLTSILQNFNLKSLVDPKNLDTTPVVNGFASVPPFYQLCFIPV
Cav32 inh: Cav3.2 calcium influx blockers – cell-based, Fluo-4 calcium fluorescence, FDSS, MLSMR library, primary screen; Voltage-dependent T-type calcium channel subunit alpha-1H (Homo sapiens), O95180; actives 4% (n = 100,000); B-score at 10 µM; Cav3.2-expressing cells; active compounds read low;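 active = single-dose well whose peak fluorescence ratio is a statistical outlier from its plate by either plate-standardised score or position-corrected B-score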
CYP2C19 act: human CYP2C19 activators, primary screen, biochemical, luminescence; Cytochrome P450 2C19 (Homo sapiens), P33261; recombinant CYP2C19, luciferin-H EGE luminescence; active compounds read high; 0 = fully inhibited enzyme, 1 = untreated enzyme; activation factor at 5 µM; 96,000 tested, under 10 active;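 active = activation factor of at least 2 at 5 µM in the primary screen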
CYP2C19 inhib: blockers of cytochrome P450 2C19 activity – biochemical, luminescence, ADME assay, primary screen; CYP2C19 Supersomes, luciferin-H EGE luminescence, 30 min; inhibition, % at 5 µM; actives 21% (n = 96,000);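 active = CYP2C19 inhibition above a set limit at 5 µM in the primary screen, cut at about 50% in these data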
CYP2C9 act: human CYP2C9 activators, primary screen, biochemical, luminescence. Cytochrome P450 2C9 (Homo sapiens), P11712. recombinant CYP2C9, luciferin-H conversion; active compounds read high; factor 1 = untreated enzyme, 0 = blocked. activation factor at 5 µM. actives 1.4% (n = 96,000);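 active = activation factor of 2 or more for CYP2C9 at a 5 µM dose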
Of the large screens only hits and unclear results are named; the others gave an inactive call.

O=S(=O)(Cc1ccccc1)NCC1CCCO1 (stereo unspecified)	none
COc1ccc(C(=O)N=c2nc3ccccn3s2)cc1	CYP2C19 inhib 64.6
N#Cc1c(N)c(C(=O)c2ccccc2)n2c1CCC2	CYP2C19 inhib 51
Cc1ccc(CS(=O)(=O)Cc2ccc(C(=O)NCc3ccccn3)o2)cc1	none
CCOc1ccc(-c2cc(CCCC(=O)NCc3cccnc3)no2)cc1	none
CCc1nc(C)cn1S(=O)(=O)c1cc(C)c(OC)cc1C	Cav32 inh -3.8, CYP2C19 inhib 62
CCCC[C@@H]1CCCO[C@@](C(=O)NCc2ccccn2)(C(F)(F)F)C1	none (no result: CYP2C9 inhib, CYP2C19 act, CYP2C19 inhib, CYP2C9 act)
O=C(O)CCC(=O)Nc1ccc(Cc2ccc(NC(=O)CCC(=O)O)cc2)cc1	none
COc1ccc(NCc2nc3ccccc3n2CCOc2ccccc2)cc1	CYP2C9 inhib 79
CC1(C)Oc2ccc(NC(=O)C3COc4ccccc4O3)cc2O1 (stereo unspecified)	CYP2C9 inhib 75.6, CYP2C19 inhib 93.0
CCOc1ccc(N2C(=O)CC(N3CCC(NC(=O)Nc4ccccc4)CC3)C2=O)cc1 (stereo unspecified)	CYP2C9 inhib 59, CYP2C19 inhib 90
O=C1CNC(=O)/C1=C\N1CCN(C(c2ccccc2)c2ccccc2)CC1	none
O=C(C1CCCN(S(=O)(=O)c2cccnc2)C1)N1CCN(c2ccccn2)CC1 (stereo unspecified)	CYP2C9 inhib 63
Cc1cc2c3nonc3ccc2n1-c1ccccc1	none
CSc1nc(Oc2ccc3ccccc3c2)c2sccc2n1	CYP2C9 inhib 87
CCOC(=O)C1CCCN(C(=O)CCn2nc(-c3ccccc3)ccc2=O)C1 (stereo unspecified)	none (no result: Cav32 inh)
O=S1(=O)CC(NCc2ccccc2)C(Nc2ccccc2)C1 (stereo unspecified)	CYP2C19 inhib 86
Cc1cc(NC(=O)c2cncc(Br)c2)n(-c2ccccn2)n1	none (no result: Cav32 inh)
COc1ccc(C(=O)NCCCn2ccnc2)cc1	CYP2C19 inhib 89
O=C(C1CCCN(c2nnc(-n3cccc3)s2)C1)N1CCN(c2ccccc2)CC1 (stereo unspecified)	CYP2C19 inhib 68
Cc1ccc(-c2nc(SCC(=O)NCCN3C(=O)CSC3=O)[nH]c2-c2ccc(C)cc2)cc1	CYP2C9 inhib 64 (no result: Cav32 inh)
O=S(=O)(c1ccccc1)N1CCN(S(=O)(=O)c2ccccc2)C1	CYP2C9 inhib 67, CYP2C19 inhib 94
COc1ccc(S(=O)(=O)N2N=C(C)Oc3ccccc3C2=O)cc1	CYP2C19 inhib 65
c1ccc(CN2CCN(c3nc4ccccc4c4ccccc34)CC2)cc1	CYP2C9 inhib 91.7
CCOC(=O)c1ccc(NC(=O)CC2COc3ccccc3O2)cc1 (stereo unspecified)	CYP2C9 inhib 63.4 (no result: Cav32 inh)
O=C(NNC(=O)c1cccnc1)Nc1ccc(Cl)c(Cl)c1	none
CCc1ccc(OCc2nnc(NC(=O)c3cccs3)s2)cc1	none (no result: Cav32 inh)
COc1cc(-c2nnc(-c3ccco3)o2)ccc1OCc1ccccc1	none (no result: CYP2C9 inhib, CYP2C19 act, CYP2C19 inhib, CYP2C9 act)
COC(=O)c1ccccc1NC(=O)CNC(=O)c1ccco1	none
O=S(=O)(NCCOC12CC3CC(CC(C3)C1)C2)c1cccc2nsnc12	CYP2C19 inhib 96.9 (no result: Cav32 inh)
COc1ccc(S(=O)(=O)N2CCCC2C(=O)Nc2nc3c(s2)CCCC3)cc1 (stereo unspecified)	CYP2C9 inhib 80
COc1ccccc1CNc1nc2nc(C)c(C)c(=O)n2[nH]1	CYP2C9 inhib 70.2
N/C(COc1ccccc1)=N\NS(=O)(=O)c1ccccc1	none
Cc1cc(C(=O)NCc2cc(C)n(C)n2)sc1-c1ccccc1	CYP2C19 inhib 59
Cc1cccc(NC(=O)N(C)Cc2cccs2)c1	none
CCCn1nc(NS(C)(=O)=O)c2cc3cccc(C)c3nc21	CYP2C9 inhib 65.4
Cc1ccc(Cl)cc1N1CCN(C(=O)C2CCN(S(=O)(=O)c3cccnc3)CC2)CC1	CYP2C9 inhib 55, CYP2C19 inhib 61
Cc1ccc(SCC(=O)O/N=C(\N)c2ccc([N+](=O)[O-])cc2)cc1	none
O=C(O)CSCC(=O)Nc1ccccc1	none (no result: CYP2C9 inhib, CYP2C19 act, CYP2C19 inhib, CYP2C9 act)
Oc1oc(-c2ccccc2)nc1C=Nc1ccccc1	none (no result: Cav32 inh)
CN(CCc1ccccn1)Cc1ccc(Cl)cc1	CYP2C19 inhib 53
O=C(CN1C(=O)CSc2ccccc21)Nc1ccc2c(c1)OCCO2	CYP2C9 act 2.2
COc1cccc(-c2nnc(SCC(=O)N3CCOCC3)o2)c1	none
O=C(CSc1nnc(-c2ccncc2)n1Cc1ccco1)c1ccc(Cl)cc1	CYP2C9 inhib 91.8, CYP2C19 inhib 95.0
CN(C)C(=O)COC(=O)/C=C/c1ccccc1[N+](=O)[O-]	CYP2C9 act 2.1
CC(C)(C)NC(=O)c1ccc(NC(=O)C2COc3ccccc3O2)cc1 (stereo unspecified)	none
N#Cc1c2n(c3c(=O)n(Cc4ccccc4Cl)cnc13)CCCCC2	CYP2C9 inhib 68, CYP2C19 inhib 59 (no result: Cav32 inh)
Cc1onc(-c2ccccc2Cl)c1C(=O)NCc1ccc2c(c1)cc(C)n2C	Cav32 inh -5.97 (no result: CYP2C9 inhib, CYP2C19 act, CYP2C19 inhib, CYP2C9 act)
CCCC(=O)NCCSC	none
CCOC(=O)C[C@H]1c2ccccc2S(=O)(=O)N1Cc1ccc(Cl)cc1	none (no result: CYP2C9 inhib, CYP2C19 act, CYP2C19 inhib, CYP2C9 act)
CS(=O)(=O)N1Cc2ccccc2CC1C(=O)OCC(=O)Nc1ccc2ccccc2c1 (stereo unspecified)	none
Cc1cc(Cl)ccc1OCc1n[nH]c(=S)n1C1CCCCC1	CYP2C9 inhib 96, CYP2C19 inhib 81
Cc1ccc(-c2cc(NC(=O)CSc3n[nH]c(N)n3)n(-c3ccccc3)n2)cc1	none
CCCN(CCC)CCNC(=O)C(NS(=O)(=O)c1ccc2c(c1)CCC(=O)N2)c1ccccc1 (stereo unspecified)	none
CCN(CC)C(=O)CSc1nnc([C@H](Cc2c[nH]c3ccccc23)NC(=O)OC(C)(C)C)o1	CYP2C9 inhib 62.4, CYP2C19 inhib 53.1
Cc1ccc(N2C(=O)c3ccccc3C2O)nc1 (stereo unspecified)	CYP2C19 inhib 79 (no result: Cav32 inh)
COc1ccc(C(=O)Nc2ccc(S(=O)(=O)N3CCOCC3)cc2)cc1OC	none
